# Measurements as given in article PMC7862700, “An all-to-all approach to the identification of sequence-specific readers for epigenetic DNA modifications on cytosine”.
# Experiments:
# Assay in all cases: DAPPL (digital affinity profiling via proximity ligation, sequencing); 10 mM Tris-HCl pH 7.5, 50 mM NaCl, 1 mM DTT, 4% glycerol, room temperature, 30 min; GST-TFs on glutathione beads, 16-mer random dsDNA library, 0.1% formaldehyde crosslink after washing; high values mean tight binding
# FLI1 = target: T1, FLI1 (Homo sapiens, UniProt Q01543 1-452); details: protein: recombinant; tags: N-terminal GST; dsDNA, one strand shown
# T1 sequence: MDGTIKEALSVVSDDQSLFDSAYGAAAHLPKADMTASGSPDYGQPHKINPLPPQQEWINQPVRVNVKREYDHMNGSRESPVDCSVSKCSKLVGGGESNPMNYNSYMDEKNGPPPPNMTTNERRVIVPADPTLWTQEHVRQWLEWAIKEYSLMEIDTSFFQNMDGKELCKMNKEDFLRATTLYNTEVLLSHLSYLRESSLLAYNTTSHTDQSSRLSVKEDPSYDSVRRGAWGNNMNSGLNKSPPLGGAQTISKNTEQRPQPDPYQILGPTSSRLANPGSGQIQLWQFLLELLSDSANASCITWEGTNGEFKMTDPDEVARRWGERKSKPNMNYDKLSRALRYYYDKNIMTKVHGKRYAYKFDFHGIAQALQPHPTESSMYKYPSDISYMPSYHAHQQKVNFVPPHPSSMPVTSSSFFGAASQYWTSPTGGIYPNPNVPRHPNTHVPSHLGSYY
# Procedure, shortened: (§1)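 Sequencing on an Illumina NextSeq500 followed washing, crosslinking with 0.1% formaldehyde, proximity ligation (BsaI/T4 ligase, 1 h, 37 °C) and PCR amplification of pools that had been incubated for 30 min at room temperature with 200 nmole of a random double-stranded 16-mer DNA library in Tris/NaCl/DTT/glycerol buffer. Each pool held DNA-barcoded human transcription factors, expressed in yeast as GST fusions and captured on glutathione beads, plus a tag-only sample. Binding signal is a hexamer's read frequency for a factor divided by its frequency in the tag-only sample.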
# ELK1 = target: T2, ELK1 (Homo sapiens, UniProt P19419 1-428); details: protein: recombinant; tags: N-terminal GST; dsDNA, one strand shown
# T2 sequence: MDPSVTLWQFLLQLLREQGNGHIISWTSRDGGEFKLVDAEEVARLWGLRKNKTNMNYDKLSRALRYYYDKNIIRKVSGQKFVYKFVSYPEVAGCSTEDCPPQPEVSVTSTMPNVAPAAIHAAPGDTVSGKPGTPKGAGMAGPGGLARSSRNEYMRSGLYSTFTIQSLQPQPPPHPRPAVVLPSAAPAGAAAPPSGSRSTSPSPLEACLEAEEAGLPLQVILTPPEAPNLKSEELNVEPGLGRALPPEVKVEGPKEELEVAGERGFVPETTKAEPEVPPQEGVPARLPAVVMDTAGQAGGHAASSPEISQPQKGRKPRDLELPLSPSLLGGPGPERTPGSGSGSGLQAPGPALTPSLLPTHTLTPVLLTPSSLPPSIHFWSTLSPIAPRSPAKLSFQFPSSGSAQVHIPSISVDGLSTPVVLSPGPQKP
# Procedure, shortened: as §1
# GABPA = target: T3, GABPA (Homo sapiens, UniProt Q06546 1-454); details: protein: recombinant; tags: N-terminal GST; dsDNA, one strand shown
# T3 sequence: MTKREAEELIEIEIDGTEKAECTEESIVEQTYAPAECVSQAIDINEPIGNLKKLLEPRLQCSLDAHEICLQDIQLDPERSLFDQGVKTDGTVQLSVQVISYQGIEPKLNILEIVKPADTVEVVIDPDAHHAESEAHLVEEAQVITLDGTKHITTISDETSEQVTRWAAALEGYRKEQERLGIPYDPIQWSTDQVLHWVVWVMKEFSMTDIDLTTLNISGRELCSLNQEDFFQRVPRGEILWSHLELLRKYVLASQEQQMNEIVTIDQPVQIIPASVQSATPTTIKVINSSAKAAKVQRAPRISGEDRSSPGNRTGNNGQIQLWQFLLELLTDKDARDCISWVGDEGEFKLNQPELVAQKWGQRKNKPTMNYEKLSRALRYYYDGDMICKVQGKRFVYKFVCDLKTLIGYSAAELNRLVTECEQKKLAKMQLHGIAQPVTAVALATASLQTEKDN
# Procedure, shortened: as §1
# ERG = target: T4, ERG (Homo sapiens, UniProt P11308 1-479); details: protein: recombinant; tags: N-terminal GST; dsDNA, one strand shown
# T4 sequence: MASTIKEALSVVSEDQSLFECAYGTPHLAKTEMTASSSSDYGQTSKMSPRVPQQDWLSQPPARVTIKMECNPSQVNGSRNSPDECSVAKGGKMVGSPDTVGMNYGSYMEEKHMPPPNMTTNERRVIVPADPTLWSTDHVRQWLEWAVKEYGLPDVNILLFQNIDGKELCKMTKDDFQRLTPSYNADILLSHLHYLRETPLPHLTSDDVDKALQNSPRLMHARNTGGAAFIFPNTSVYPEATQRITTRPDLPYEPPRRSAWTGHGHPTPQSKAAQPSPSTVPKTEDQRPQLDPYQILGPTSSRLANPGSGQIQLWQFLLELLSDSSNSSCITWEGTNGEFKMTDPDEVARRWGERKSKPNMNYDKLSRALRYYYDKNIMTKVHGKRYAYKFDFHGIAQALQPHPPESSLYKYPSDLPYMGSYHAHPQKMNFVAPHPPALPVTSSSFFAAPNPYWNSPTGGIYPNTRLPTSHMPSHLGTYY
# Procedure, shortened: as §1
# ELF1 = ELF1 (Homo sapiens, UniProt P32519 1-619); details: protein: recombinant; tags: N-terminal GST; dsDNA, one strand shown
# Procedure, shortened: as §1
# EHF = target: T5, EHF (Homo sapiens, UniProt Q9NZC4 1-300); details: protein: recombinant; tags: N-terminal GST; dsDNA, one strand shown
# T5 sequence: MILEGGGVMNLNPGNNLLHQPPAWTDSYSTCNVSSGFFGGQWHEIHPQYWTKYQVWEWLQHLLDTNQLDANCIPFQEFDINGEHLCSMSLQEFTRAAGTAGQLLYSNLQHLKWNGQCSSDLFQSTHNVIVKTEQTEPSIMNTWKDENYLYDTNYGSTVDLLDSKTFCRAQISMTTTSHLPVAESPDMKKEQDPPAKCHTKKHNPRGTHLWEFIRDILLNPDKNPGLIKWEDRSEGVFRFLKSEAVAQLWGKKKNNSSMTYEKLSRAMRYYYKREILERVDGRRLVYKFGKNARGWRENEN
# Procedure, shortened: as §1
# SPI1 = SPI1 (Homo sapiens, UniProt P17947 1-270); details: protein: recombinant; tags: N-terminal GST; dsDNA, one strand shown
# Procedure, shortened: as §1
# SPIB = SPIB (Homo sapiens, UniProt Q01892 1-262); details: protein: recombinant; tags: N-terminal GST; dsDNA, one strand shown
# Procedure, shortened: as §1
# ELK3 = target: T6, ELK3 (Homo sapiens, UniProt P41970 1-407); details: protein: recombinant; tags: N-terminal GST; dsDNA, one strand shown
# T6 sequence: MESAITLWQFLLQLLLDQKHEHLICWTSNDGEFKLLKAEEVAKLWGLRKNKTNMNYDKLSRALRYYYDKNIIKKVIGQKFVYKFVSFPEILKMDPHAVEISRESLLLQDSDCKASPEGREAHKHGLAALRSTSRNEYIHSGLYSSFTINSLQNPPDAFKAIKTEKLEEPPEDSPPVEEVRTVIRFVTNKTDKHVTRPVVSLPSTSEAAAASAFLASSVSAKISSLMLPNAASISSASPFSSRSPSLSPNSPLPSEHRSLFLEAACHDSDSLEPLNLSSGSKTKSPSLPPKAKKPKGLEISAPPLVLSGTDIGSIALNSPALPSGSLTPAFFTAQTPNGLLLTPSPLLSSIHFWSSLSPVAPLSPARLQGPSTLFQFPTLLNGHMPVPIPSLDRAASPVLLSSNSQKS
# Procedure, shortened: as §1
# FEV = target: T7, FEV (Homo sapiens, UniProt Q99581 1-238); details: protein: recombinant; tags: N-terminal GST; dsDNA, one strand shown
# T7 sequence: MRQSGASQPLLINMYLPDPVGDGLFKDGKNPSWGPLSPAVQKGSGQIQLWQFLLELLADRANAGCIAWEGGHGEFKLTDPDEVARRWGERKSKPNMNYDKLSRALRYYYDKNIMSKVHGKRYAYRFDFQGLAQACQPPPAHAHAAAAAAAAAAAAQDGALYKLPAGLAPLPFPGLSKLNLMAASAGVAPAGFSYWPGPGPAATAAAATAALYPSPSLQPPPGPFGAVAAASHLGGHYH
# Procedure, shortened: as §1
# ETV5 = ETV5 (Homo sapiens, UniProt P41161 1-510); details: protein: recombinant; tags: N-terminal GST; dsDNA, one strand shown
# Procedure, shortened: as §1
# HSF1 = HSF1 (Homo sapiens, UniProt Q00613 1-529); details: protein: recombinant; tags: N-terminal GST; chain copies: 3; dsDNA, one strand shown
# Procedure, shortened: as §1
# SPIC = target: T8, SPIC (Homo sapiens, UniProt Q8N5J4 1-248); details: protein: recombinant; tags: N-terminal GST; dsDNA, one strand shown
# T8 sequence: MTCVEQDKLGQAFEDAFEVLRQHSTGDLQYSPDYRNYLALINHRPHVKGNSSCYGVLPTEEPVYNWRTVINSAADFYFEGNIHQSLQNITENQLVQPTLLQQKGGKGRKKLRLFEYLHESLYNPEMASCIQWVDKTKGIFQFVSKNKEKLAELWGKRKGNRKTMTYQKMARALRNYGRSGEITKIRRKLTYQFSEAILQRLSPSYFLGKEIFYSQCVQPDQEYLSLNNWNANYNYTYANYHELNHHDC
# Procedure, shortened: as §1
# ELF4 = ELF4 (Homo sapiens, UniProt Q99607 1-663); details: protein: recombinant; tags: N-terminal GST; dsDNA, one strand shown
# Procedure, shortened: as §1
# ELK4 = target: T9, ELK4 (Homo sapiens, UniProt P28324-2 1-405); details: protein: recombinant; tags: N-terminal GST; dsDNA, one strand shown
# T9 sequence: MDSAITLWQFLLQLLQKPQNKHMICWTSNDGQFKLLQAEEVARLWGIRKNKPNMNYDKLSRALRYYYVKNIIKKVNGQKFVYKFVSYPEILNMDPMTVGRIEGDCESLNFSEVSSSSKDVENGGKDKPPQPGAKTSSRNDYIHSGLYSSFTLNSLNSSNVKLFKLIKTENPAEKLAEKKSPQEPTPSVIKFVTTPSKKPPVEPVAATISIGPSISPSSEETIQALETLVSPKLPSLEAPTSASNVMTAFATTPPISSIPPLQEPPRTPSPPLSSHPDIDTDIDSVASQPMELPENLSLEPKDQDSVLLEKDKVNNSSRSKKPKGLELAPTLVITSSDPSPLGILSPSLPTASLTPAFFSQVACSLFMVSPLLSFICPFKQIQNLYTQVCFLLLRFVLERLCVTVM
# Procedure, shortened: as §1
# ETV2 = target: T10, ETV2 (Homo sapiens, UniProt O00321 1-342); details: protein: recombinant; tags: N-terminal GST; dsDNA, one strand shown
# T10 sequence: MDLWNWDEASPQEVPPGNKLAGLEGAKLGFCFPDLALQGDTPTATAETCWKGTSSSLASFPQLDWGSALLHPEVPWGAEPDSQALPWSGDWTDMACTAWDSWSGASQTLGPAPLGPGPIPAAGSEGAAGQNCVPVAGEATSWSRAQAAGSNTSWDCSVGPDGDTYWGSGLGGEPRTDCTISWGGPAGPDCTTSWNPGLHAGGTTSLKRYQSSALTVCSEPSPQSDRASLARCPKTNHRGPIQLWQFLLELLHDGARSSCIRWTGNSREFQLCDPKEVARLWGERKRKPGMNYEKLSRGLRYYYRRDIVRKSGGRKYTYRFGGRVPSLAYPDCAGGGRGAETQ
# Procedure, shortened: as §1
# ELF3 = target: T11, ELF3 (Homo sapiens, UniProt P78545 1-371); details: protein: recombinant; tags: N-terminal GST; dsDNA, one strand shown
# T11 sequence: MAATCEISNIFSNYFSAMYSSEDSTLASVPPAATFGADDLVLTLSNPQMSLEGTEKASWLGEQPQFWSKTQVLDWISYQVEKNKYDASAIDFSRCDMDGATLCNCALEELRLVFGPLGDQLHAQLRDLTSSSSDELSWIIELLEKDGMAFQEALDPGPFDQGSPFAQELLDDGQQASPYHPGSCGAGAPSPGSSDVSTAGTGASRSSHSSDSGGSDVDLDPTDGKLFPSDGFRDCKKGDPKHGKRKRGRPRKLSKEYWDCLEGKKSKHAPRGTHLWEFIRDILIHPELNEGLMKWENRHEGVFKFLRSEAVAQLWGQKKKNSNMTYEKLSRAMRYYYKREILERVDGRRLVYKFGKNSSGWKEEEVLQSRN
# Procedure, shortened: as §1
# CRX = CRX (Homo sapiens, UniProt O43186 1-299); details: protein: recombinant; tags: N-terminal GST; dsDNA, one strand shown
# Procedure, shortened: as §1
# ETV1 = ETV1 (Homo sapiens, UniProt P50549 1-477); details: protein: recombinant; tags: N-terminal GST; dsDNA, one strand shown
# Procedure, shortened: as §1
# Sequence of ELF4 (Q99607 whole entry): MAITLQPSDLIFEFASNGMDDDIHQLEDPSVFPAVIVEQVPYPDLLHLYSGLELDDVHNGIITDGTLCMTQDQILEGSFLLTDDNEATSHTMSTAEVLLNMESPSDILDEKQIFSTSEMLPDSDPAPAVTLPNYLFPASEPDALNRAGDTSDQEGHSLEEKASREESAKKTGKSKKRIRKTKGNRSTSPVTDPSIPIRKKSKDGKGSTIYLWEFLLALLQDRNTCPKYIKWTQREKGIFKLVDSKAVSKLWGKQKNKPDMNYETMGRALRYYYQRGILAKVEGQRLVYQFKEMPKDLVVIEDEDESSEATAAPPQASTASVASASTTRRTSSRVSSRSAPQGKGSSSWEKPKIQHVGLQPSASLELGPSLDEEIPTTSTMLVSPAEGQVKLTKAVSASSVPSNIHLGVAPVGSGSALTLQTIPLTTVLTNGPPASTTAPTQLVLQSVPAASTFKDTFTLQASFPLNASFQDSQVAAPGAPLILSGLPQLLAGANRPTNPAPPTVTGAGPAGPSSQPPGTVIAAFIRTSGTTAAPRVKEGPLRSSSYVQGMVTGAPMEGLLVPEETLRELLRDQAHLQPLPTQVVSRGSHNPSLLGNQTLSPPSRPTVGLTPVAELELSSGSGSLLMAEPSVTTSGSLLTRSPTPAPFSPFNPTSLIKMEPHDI
# Sequence of SPIB (Q01892 whole entry): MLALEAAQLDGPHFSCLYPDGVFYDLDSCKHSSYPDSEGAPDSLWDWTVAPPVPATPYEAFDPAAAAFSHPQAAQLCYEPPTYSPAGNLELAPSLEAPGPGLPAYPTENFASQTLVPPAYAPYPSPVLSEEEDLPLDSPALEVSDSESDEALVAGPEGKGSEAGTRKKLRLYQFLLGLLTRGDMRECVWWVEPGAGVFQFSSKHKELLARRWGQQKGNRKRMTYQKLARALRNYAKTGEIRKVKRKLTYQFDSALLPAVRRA
# Sequence of HSF1 (Q00613 whole entry): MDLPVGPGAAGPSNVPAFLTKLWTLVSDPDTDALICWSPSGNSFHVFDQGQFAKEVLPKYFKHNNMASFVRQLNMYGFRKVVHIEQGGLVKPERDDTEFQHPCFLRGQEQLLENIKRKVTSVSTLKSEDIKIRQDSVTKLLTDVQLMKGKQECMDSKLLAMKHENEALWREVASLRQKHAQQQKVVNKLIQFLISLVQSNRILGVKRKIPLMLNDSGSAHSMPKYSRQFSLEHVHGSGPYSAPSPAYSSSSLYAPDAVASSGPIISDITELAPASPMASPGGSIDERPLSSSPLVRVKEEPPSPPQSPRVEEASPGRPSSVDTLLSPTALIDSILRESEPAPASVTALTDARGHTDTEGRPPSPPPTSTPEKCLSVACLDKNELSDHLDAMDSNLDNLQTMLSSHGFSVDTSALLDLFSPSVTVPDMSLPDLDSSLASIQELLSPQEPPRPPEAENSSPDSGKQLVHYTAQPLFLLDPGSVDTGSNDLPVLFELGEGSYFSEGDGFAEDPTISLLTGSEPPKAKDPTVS
# Sequence of ETV1 (P50549 whole entry): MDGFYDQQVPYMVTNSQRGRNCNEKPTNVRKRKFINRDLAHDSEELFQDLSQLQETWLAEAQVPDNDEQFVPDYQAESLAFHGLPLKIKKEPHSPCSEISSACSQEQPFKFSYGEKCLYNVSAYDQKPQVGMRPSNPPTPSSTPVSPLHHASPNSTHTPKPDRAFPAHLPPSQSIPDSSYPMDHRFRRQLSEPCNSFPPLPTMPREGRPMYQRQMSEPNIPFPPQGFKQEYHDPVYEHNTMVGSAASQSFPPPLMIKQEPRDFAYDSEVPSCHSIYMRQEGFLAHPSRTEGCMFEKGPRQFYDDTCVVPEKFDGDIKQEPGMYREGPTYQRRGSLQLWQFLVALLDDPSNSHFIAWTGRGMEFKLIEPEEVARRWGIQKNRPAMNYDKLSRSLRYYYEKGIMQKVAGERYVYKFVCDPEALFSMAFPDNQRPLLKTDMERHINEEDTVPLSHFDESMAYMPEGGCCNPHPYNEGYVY
# Sequence of ETV5 (P41161 whole entry): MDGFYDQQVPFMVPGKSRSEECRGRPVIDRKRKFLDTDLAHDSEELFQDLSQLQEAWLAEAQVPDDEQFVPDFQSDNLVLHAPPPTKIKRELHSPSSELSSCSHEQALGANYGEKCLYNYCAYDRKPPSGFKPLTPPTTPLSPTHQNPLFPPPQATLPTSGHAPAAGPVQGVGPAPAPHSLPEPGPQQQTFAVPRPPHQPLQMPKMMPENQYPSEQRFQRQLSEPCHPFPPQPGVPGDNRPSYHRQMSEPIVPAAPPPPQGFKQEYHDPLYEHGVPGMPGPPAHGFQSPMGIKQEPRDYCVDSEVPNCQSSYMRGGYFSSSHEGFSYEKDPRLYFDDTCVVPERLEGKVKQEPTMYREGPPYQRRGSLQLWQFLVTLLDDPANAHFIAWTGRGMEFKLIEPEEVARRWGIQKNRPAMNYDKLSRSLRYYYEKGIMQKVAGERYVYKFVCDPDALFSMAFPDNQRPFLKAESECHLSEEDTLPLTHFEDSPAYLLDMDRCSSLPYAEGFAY
# Sequence of ELF1 (P32519 whole entry): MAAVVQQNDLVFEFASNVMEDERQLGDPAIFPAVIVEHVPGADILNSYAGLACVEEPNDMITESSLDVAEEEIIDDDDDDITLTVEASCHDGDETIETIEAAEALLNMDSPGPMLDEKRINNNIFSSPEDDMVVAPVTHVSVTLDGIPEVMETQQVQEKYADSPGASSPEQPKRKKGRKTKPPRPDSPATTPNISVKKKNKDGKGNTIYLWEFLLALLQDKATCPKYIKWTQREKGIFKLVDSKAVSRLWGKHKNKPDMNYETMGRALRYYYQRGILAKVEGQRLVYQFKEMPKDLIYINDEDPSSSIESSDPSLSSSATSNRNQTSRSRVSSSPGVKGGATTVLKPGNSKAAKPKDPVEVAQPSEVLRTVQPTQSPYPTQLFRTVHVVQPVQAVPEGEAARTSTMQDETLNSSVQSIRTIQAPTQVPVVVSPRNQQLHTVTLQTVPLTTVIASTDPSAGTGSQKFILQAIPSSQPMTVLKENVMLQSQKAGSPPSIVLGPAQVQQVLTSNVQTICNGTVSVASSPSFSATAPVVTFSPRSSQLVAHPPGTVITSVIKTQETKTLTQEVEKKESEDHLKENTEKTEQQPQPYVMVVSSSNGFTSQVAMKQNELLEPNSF
# Sequence of CRX (O43186 whole entry): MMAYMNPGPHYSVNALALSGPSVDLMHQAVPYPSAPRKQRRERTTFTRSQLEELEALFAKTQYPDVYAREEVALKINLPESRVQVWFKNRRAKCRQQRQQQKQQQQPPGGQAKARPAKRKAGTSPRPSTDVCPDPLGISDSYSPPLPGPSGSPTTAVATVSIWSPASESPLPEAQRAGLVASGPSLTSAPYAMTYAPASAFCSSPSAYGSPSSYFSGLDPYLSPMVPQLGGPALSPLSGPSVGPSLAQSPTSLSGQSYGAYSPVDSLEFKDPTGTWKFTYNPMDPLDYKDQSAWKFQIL
sequence,measurement,setting,value
ATGTCT,binding signal,FLI1,"1.21 fold enrichment (6-mer frequency, TF over GST control)"
same,binding signal,ELK1,"1.28 fold enrichment (6-mer frequency, TF over GST control)"
same,binding signal,GABPA,"1.36 fold enrichment (6-mer frequency, TF over GST control)"
same,binding signal,ERG,"1.22 fold enrichment (6-mer frequency, TF over GST control)"
same,binding signal,ELF1,"1.29 fold enrichment (6-mer frequency, TF over GST control)"
same,binding signal,EHF,"1.13 fold enrichment (6-mer frequency, TF over GST control)"
same,binding signal,SPI1,"1.32 fold enrichment (6-mer frequency, TF over GST control)"
same,binding signal,SPIB,"1.3 fold enrichment (6-mer frequency, TF over GST control)"
same,binding signal,ELK3,"1.18 fold enrichment (6-mer frequency, TF over GST control)"
same,binding signal,FEV,"1.27 fold enrichment (6-mer frequency, TF over GST control)"
same,binding signal,ETV5,"1.36 fold enrichment (6-mer frequency, TF over GST control)"
same,binding signal,HSF1,"1.17 fold enrichment (6-mer frequency, TF over GST control)"
same,binding signal,SPIC,"1.27 fold enrichment (6-mer frequency, TF over GST control)"
same,binding signal,ELF4,"1.28 fold enrichment (6-mer frequency, TF over GST control)"
same,binding signal,ELK4,"1.07 fold enrichment (6-mer frequency, TF over GST control)"
same,binding signal,ETV2,"1.26 fold enrichment (6-mer frequency, TF over GST control)"
same,binding signal,ELF3,"1.08 fold enrichment (6-mer frequency, TF over GST control)"
same,binding signal,CRX,"1.18 fold enrichment (6-mer frequency, TF over GST control)"
same,binding signal,ETV1,"1.23 fold enrichment (6-mer frequency, TF over GST control)"
